WRN inhibitor – qHTS for Inhibitors of WRN Helicase; WRN helicase unwinding, fluorescent forked duplex, kinetic; Potency, µM (doses to about 114 µM), for the others: at the top dose activity change, negative = inhibition, usual class: inhibitors; actives 0.46% (n = 360,000); note: % is set by controls: 0 for no effect and ±100 for the full control effect; nearly all actives have a fitted effect of over 55% in size
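Enzyme (20 nM final) and test compound sit together 15 min at room temperature before substrate addition. Substrate is a single-forked duplex oligonucleotide (100 nM) labelled with fluorophore and quencher, with 2 mM ATP; helicase unwinding raises red fluorescence, read kinetically.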
POLK inh – qHTS for Inhibitors of Polymerase Kappa; actives 0.53% (n = 400,000); DNA polymerase kappa (Homo sapiens), Q9UBT6; purified Pol kappa, fluorescent DNA synthesis assay, 10 min; Potency, µM (doses to about 107 µM), inactives show at the highest dose activity, negative = inhibition, usual class: inhibitors; AID 588579, 2011; note: % is set by controls: 0 for no effect and ±100 for the full control effect
Target sequence (Q9UBT6 whole entry, looked up): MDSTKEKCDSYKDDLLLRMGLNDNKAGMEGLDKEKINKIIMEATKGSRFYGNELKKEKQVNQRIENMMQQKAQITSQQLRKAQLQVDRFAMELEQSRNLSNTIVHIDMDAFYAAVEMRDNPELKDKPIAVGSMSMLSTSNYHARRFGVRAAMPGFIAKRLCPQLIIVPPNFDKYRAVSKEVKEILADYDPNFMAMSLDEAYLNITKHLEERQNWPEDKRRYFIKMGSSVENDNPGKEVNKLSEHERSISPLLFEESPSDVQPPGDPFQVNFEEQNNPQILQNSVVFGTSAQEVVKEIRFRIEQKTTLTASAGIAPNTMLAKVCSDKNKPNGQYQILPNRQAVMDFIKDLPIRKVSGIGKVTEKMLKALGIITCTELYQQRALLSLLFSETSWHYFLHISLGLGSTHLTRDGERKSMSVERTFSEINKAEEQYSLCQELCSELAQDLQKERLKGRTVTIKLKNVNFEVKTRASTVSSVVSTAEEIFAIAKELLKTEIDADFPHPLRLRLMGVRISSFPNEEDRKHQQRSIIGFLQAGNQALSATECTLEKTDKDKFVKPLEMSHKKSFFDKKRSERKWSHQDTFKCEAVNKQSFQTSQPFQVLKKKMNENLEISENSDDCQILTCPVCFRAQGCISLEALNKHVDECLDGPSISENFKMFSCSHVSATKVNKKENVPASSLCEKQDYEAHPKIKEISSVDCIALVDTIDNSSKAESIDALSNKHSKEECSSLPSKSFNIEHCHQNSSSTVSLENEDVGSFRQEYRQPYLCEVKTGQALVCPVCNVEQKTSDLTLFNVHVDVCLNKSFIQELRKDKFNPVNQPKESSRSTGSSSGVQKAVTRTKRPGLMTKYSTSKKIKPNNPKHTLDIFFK
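Here, compound and 10 nM enzyme are combined for 15 min at room temperature; adding 50 nM substrate (final) starts DNA synthesis, tracked by fluorescence at 0 and 10 min against buffer-only wells.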
POLI inh – qHTS for Inhibitors of Polymerase Iota; actives 1% (n = 390,000); DNA polymerase iota (Homo sapiens), Q9UNA4; Potency, µM (doses to about 115 µM), for the others: at the highest dose activity, negative = inhibition, usual class: inhibitors; Pol iota fluorescent replication assay, 10 min
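Fluorescent replication assay read twice, at 0 min and 10 min after adding 50 nM (final) substrate. Enzyme (10 nM) and compounds were first incubated 15 min at room temperature; enzyme-free buffer wells were negative controls.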
FEN1 inhibitor – qHTS Assay for the Inhibitors of Human Flap endonuclease 1 (FEN1); P39748; actives 0.35% (n = 390,000); Recombinant FEN1 flap cleavage, fluorescence, 15 min; Potency, µM (titrated, usually from 114 µM), for inactives: top-dose activity change, negative = inhibition, actives largely listed as inhibitors; note: % is set by controls: 0 for no effect and ±100 for the full control effect; nearly all actives have a fitted effect of over 65% in size
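Read-out was taken twice, immediately and after 15 min, following addition of 50 nM substrate to 10 nM FEN1 that had sat with test compound for 15 min at room temperature. Curves came from a four-parameter Hill model.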
Pol eta inh – qHTS for Inhibitors of Polymerase Eta; DNA polymerase eta (Homo sapiens), Q9Y253; recombinant Pol eta, fluorescent DNA replication assay; Potency, µM (titrated, usually from 114 µM), without a hit: top-dose activity change, negative = inhibition, usual class: inhibitors; actives 1.2% (n = 390,000); note: % is set by controls: 0 for no effect and ±100 for the full control effect
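Fluorescent replication assay: 50 nM final substrate added after a 15 min room-temperature compound preincubation with 10 nM enzyme. Signal taken at 0 min and again at 10 min.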
Pol beta inh – qHTS Assay for Inhibitors of DNA Polymerase Beta; Potency, µM (titrated, usually from 114 µM), inactives show at the highest dose activity change, negative = inhibition, usual class: inhibitors; Pol beta primer extension/strand displacement, fluorescence kinetic; AID 485314, 2010; P06746; actives 1.3% (n = 340,000); note: % is set by controls: 0 for no effect and ±100 for the full control effect
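10 nM enzyme + cpd, 15 min RT; start with substrate 50 nM final; read 0 min and after 10 min RT. Corrected, normalized data; 4-parameter Hill curve fit.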
PGK validate – qHTS for inhibitors of Phosphogylcerate Kinase: Hit Validation Screen | AID 686980, 2013 | shares compounds with POLK inh | TbPGK coupled GAPDH assay, Kinase-Glo luminescence | actives 79% (n = 500) | Potency, µM (doses to about 57.5 µM), for the others: at the top dose activity change, negative = inhibition, hits mostly inhibitors; note: % is set by controls: 0 for no effect and ±100 for the full control effect; nearly all actives have a fitted effect of over 65% in size
POLI cherry-pick – qHTS for Inhibitors of Polymerase Iota: Confirmatory Assay for Cherry-picked Compounds. shares compounds with POLK inh. Pol iota primer extension, TAMRA/BHQ fluorescence. Potency, µM, most hits filed as inhibitors. actives 77% (n = 1,500). AID 720496, 2013
Starred values were filed as active, the others as inactive; u = inconclusive; x = no result shown; [ ] = remark or other dose. Sampled rows, rich in hits. Any-hit rate of the full collection: about 2.4%. Calls come from the whole dose curve; as a rule, active = well fitted curve in the direction sought with a large enough effect; inconclusive = small, poorly fitted or top-dose-only effect, or another doubt; inactive = no such curve, though single readings can be large; an effect the other way counts as inactive or inconclusive. Potency is the fitted concentration of half-maximal effect.

SMILES | WRN inhibitor | POLK inh | POLI inh | FEN1 inhibitor | Pol eta inh | Pol beta inh | PGK validate | others
Cc1ccccc1NC(=O)Cc1nc(COC(=O)c2ccc(NC(N)=O)cc2)cs1 | -6% | -10% | 36% | 9% | u | x | x
Cc1ccc(-c2cc(C(=O)N/N=C/c3c(C)nn(C)c3C)c3ccccc3n2)cc1C | -24%[57.1 µM] | 3% | 22µM* | -13% | u | u | x | POLI cherry-pick=u
CCC(=O)c1ccc2c(c1)N(CCCN1CCN(CCO)CC1)c1ccccc1S2 | x | 0%[19.4 µM] | x | x | x | x | x
Cc1ccc(C(=O)O/N=C(\N)c2ccccn2)c(C)c1 | -2% | -14% | 119% | 0% | 0% | -2% | 7.3µM*
O=C(CCS(=O)(=O)c1ccc(Cl)cc1)Nc1ccccc1Br | -2%[57.1 µM] | -4% | 1% | 1% | -13% | -1% | x
C/C(=N\NC(=O)c1ccccc1NC(=O)c1ccc(Cl)cc1)c1ccncc1 | -1% | -2% | 50% | -2% | -17% | 4% | 6.5µM*
CN(C)c1ccc(/C=C/c2ccnc3c2ccc2ccccc23)cc1 | x | -6% | 31% | -3% | x | x | x
COc1cc2c(ccc3cc(OC)c(OC)c(O)c32)cc1O | 18µM* | 7.9µM* | u | 22µM* | 3.2µM* | 1.4µM* | 1.5µM*
O=C(COC(=O)/C=C/c1ccco1)Nc1cc(S(=O)(=O)N2CCOCC2)ccc1Cl | -2%[11.6 µM] | u | 50µM* | 12% | u | x | u
O=C(Nc1ccc(Cl)cc1Cl)[C@@H]1CC=C[C@@H]2CCN(C3CC3)C(=O)[C@@H]21 | x | 12% | 12% | 1% | x | x | x
COc1ccc(NC(=O)Cn2c(=O)n(-c3ccc(Cl)cc3)c(=O)c3c(C)c(C(=O)N(C)C)sc32)cc1Cl | x | 1%[60.1 µM] | 4% | 20% | 8% | -5% | x
CCCCCC1CCNCC1 | x | 1% | 12% | -8% | x | x | x
Cc1ccc(NC(=O)CN2C(=O)S/C(=C\c3cccn3-c3cccc(C(=O)O)c3)C2=O)c(C)c1 | u | u | u | u | 3.5µM* | 10µM* | 9.2µM*
O=C(NC(=S)Nc1ccc(NC(=O)c2cccs2)cc1)c1ccco1 | -24% | -21% | -3% | -3% | -17% | -1% | x
CCN(Cc1ccccc1)c1ccc(/C=C/c2nccc3ccccc23)cc1 | x | -5% | 4% | -3% | x | x | x
O=C(c1ccccc1)c1cc2ccc(O)cc2oc1=O | -1% | -5% | -5% | -14% | 8% | 22% | 15µM*
COc1ccc(NC(=O)c2cc3c(=O)n(C)c4ccccc4c3s2)cc1OC | -5%[11.6 µM] | -17% | 28% | 1% | u | u | x | POLI cherry-pick=30*
CCN1CCN(C(=O)/C=C/c2ccc(C(C)C)cc2)CC1 | -13% | -7% | -12% | 11% | -2% | x | x
Cc1c(Cl)cnc(NC(=O)COC(=O)CCc2nc3ccccc3s2)c1Cl | 10% | 1%[60.1 µM] | 21% | 1% | 3% | 11% | x
CC(NS(=O)(=O)c1ccc(Br)cc1)C(=O)NCc1ccco1 (stereo unspecified) | 0% | -18% | 8% | 1% | 7% | -12% | x
O=c1c(OC2OC(CO)C(O)C(O)C2O)c(-c2ccc(O)c(O)c2)oc2cc(O)cc(O)c12 (stereo unspecified) | -4%[11.6 µM] | 18µM* | 25µM* | u | u | -19% | u
CCC1CCc2c(sc(NC(=O)C3CC=CCC3C(=O)O)c2C#N)C1 (stereo unspecified) | -31% | -18% | -7% | -1% | u | 79µM* | u
N#Cc1ccc(CN2CCC3(CC2)CCN(S(=O)(=O)c2ccccc2)CC3)cc1 | x | -11%[60.1 µM] | x | x | x | x | x
CCCCC1=CC2=CC(=O)C(C)(OC(=O)CC)C(=O)C2=CN1c1cccc(C#N)c1 (stereo unspecified) | -10% | -36% | u | -6% | 2% | x | x
CC(C)(C)CC(C)(C)N=C1Nc2ccc(Cl)cc2NC12C[C@H]1CCC(=O)N3CC[C@@H](C2)[C@@H]13 (stereo partly specified) | x | -16% | 36% | u | x | x | x
SMILES | WRN inhibitor | POLK inh | POLI inh | FEN1 inhibitor | Pol eta inh | Pol beta inh | PGK validate | others
O=C(CCN1C(=O)/C(=C/c2ccc3c(c2)OCO3)SC1=S)Nc1ccc(C(=O)O)cc1 | -12%[11.6 µM] | -23% | u | u | u | u | x | POLI cherry-pick=75*
O=C(NCCO)c1ccc2c3n(nc2c1)-c1ccc(Cl)cc1CO3 | -4% | -3% | 6% | -9% | -14% | 7% | x
O=C(CSc1nccn1Cc1ccc(F)cc1)NCc1ccc(F)cc1 | x | -8%[60.1 µM] | -22% | -3% | 3% | 2% | x
O=c1[nH]c(/C=C\c2ccc(O)c(Cl)c2)nc(O)c1[N+](=O)[O-] | -1% | -16% | u | 0% | -15% | 2% | x
Cc1occc1C(=O)N1CCN(c2ccc(Cl)cc2)CC1 | -4% | -14% | 134% | -1% | -19% | 29% | x
COC(=O)c1cc(NC(=O)c2oc(=O)c3ccccc3c2-c2ccccc2)cc(C(=O)OC)c1 | x | -25% | 15% | -3% | -13% | -2% | x
CCCCNS(=O)(=O)c1ccc2nc(NC(=O)c3cccnc3)sc2c1 | x | -7%[60.1 µM] | 14% | -10% | 50µM* | -18% | u
O=C(Nc1ccc(OCc2cc(=O)n3c4c(sc3n2)CCCC4)cc1)c1ccc(F)cc1 | x | -3% | 6% | -1% | -7% | 1% | x
Cc1occc1C(=O)N/N=C/c1ccc(N(C)C)cc1 | -5% | 1% | 6% | 0% | -20% | 0% | 10µM*
COc1cccc(N2CCN(c3ccc4nnc(CCC(=O)O)n4n3)CC2)c1 | x | -7% | 2% | 16% | -15% | 7% | x
N=c1c(C(=O)NCc2ccccc2)cc2c(=O)n3ccccc3nc2n1Cc1ccco1 | -6% | -2% | 4% | -4% | u | u | x
